Legend:
Test in all cases: PBM binding z-score (relative to random genomic background probes); higher = stronger binding; sequences stand for … in GC…GCGATTGACAGCGTAGAATGAAGG
[1] = test system: RARb homodimer (NR concentration 270 nM)
Outline: (§1)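 Binding z-scores were set against random background probes. The data came from custom Agilent 4×180K protein-binding microarrays carrying double-stranded probes with 34-nt variable regions, incubated 1 h with ligand-free nuclear receptor dimers. Partner-specific antibodies detected binding, and scanned fluorescence was regression-normalized.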

[2] = test system: RARg:RXRa (NR concentration 270 nM, RXRa partner concentration 90 nM)
Outline: as §1

[3] = test system: RARg homodimer (NR concentration 270 nM)
Outline: as §1

[4] = test system: RXRa DBDmut IVT, anti-RXR (DBD mutation: RXRa K156A/R161A, NR concentration 90 nM)
Outline: as §1

[5] = test system: RXRa homodimer (NR concentration 180 nM)
Outline: as §1

[6] = test system: THRa:RXRa (NR concentration 90 nM, RXRa partner concentration 90 nM)
Outline: as §1

[7] = test system: THRa homodimer (NR concentration 90 nM)
Outline: as §1

[8] = test system: VDR homodimer (NR concentration 270 nM)
Outline: as §1

| Sequence | PBM binding z-score [1] | PBM binding z-score [2] | PBM binding z-score [3] | PBM binding z-score [4] | PBM binding z-score [5] | PBM binding z-score [6] | PBM binding z-score [7] | PBM binding z-score [8] |
| --- | --- | --- | --- | --- | --- | --- | --- | --- |
| ACTAGTTGTTCAGCTGAGGTCACACACAATTCGG | 4.34 | 3.72 | 3.35 | 1.54 | 4.16 | 4.65 | 5.2 | 2.84 |
| CGTCAAAGTTCAAGTTAACGTAACAGAAAGCAGC | 4.24 | 5.84 | 6.77 | 4.89 | 5.38 | 2.3 | -0.142 | 4.05 |
| CTCGAAAGGTCGGTTGAGGTGACTATACGGATAA | 2.54 | 3.04 | 2.85 | 0.99 | 2.76 | 5.16 | 1.68 | 0.829 |
| CGTCCAAGGTCAGCAGGTGAGTGAAAGCGACGTG | 3.84 | 5.23 | 6.27 | 2.47 | 3.87 | 3.28 | 1.95 | 0.692 |
| ATCGAAAGGTCGTGACGTGAGTATACAGAAAGGC | 2.18 | 4.37 | 3.53 | 0.904 | 4.94 | 2.15 | -0.269 | 0.662 |
| CCGAGTAGGTTACAAGGGGGCATTCAGTGCGAAT | 2.41 | 2.84 | 2.42 | 1.47 | 2.1 | 3.61 | 0.507 | 3.51 |
| CCTACTGGGCCAAAGGTCAGTGATTCCAATGCTC | 4.33 | 4.71 | 4.48 | -0.00245 | 4.48 | 2.35 | 0.381 | 0.516 |
| TAGCCTAGGTGATTGGGCCAGTATAGTACGCATC | -0.159 | -0.276 | -0.119 | -0.669 | -0.198 | -0.224 | -0.512 | -0.67 |
| AGCTCTAGGTAAAAGTTCAGTGAATCCCGAGGAT | 2.44 | 1.57 | 1.62 | 0.637 | 1.46 | 1.14 | 0.029 | 1.69 |
| CAAACTAGGTCACCAGGACAGTGAAGAGGTTGGA | 3.44 | 4.56 | 5.51 | 1.54 | 3.75 | 3.77 | 2 | 1.03 |
| CGAACTAGGTCAAAGGCCAGTGAAAGGCGACGTA | 3.16 | 4.37 | 4.81 | 1.49 | 3.62 | 2.42 | 0.00822 | -0.206 |
| CGAACTAGGTCACAGGACAGTGAAAGGCGACGTA | 3.12 | 4.25 | 4.96 | 1.61 | 3.27 | 2.86 | 0.815 | 0.381 |
| CTTAGTTGGTCAGGAGGTCACACACCGGATATGA | 4.33 | 5.21 | 4.53 | 1.06 | 4.99 | 3.67 | 2.65 | 2.74 |
| CCGACGGGGGCAAGGTTACCATAACGCACAGCCA | 2.54 | 3.79 | 3.51 | 2.32 | 3.35 | 3.09 | 1.26 | 1.78 |
| ACTAGAAGGCCAAGGGTCACTCAAGATTAGTCCG | 3.97 | 4.79 | 4.33 | 0.883 | 4.57 | 2.87 | 0.528 | 1.92 |
| ACTAACAGGCCAAGGGTCACTCAAGATTAGTCCG | 4.08 | 4.46 | 4.16 | 1.23 | 4.7 | 2.9 | 0.619 | 1.46 |
| ATCGGAAGGTCGAGGTGAGTATAGAGAAAGGGAA | 2.14 | 2.38 | 2.75 | 0.14 | 2.25 | 2.28 | 0.964 | 0.543 |
| ATATGTAGGTTAGGCTCATTCAGAAAGTAGGGAA | 0.0368 | 0.252 | 0.612 | 0.0964 | 0.205 | 0.086 | -0.237 | -0.178 |
| CATACAGGGTCCGCTAGGCCAGAGTAGGGACGGC | -0.0807 | -0.0159 | 0.424 | -0.419 | -0.247 | -0.0805 | -0.241 | -0.213 |

| Sequence | PBM binding z-score [1] | PBM binding z-score [2] | PBM binding z-score [3] | PBM binding z-score [4] | PBM binding z-score [5] | PBM binding z-score [6] | PBM binding z-score [7] | PBM binding z-score [8] |
| --- | --- | --- | --- | --- | --- | --- | --- | --- |
| TTATCAAGGTGAAAGGTCGTTGATGCACGCCTTG | 2.42 | 4.25 | 2.44 | 0.854 | 5.89 | 3.44 | 1.19 | 1.54 |
| TCGAGTACGTTACGGGGGCATTCAGGGATGAAGA | 1.42 | 1.46 | 0.926 | 3.21 | 1.25 | 3.59 | 0.925 | 4.32 |
| AGTCAAAGTTCAGGACGAGGTAATGTAAAGCACG | 3.05 | 4.89 | 4.72 | 3.05 | 3.37 | 3.5 | 1.44 | 2.1 |
| CCGAGTATGTTACGAGGGGGCATTCAGTGCGAAT | 1.63 | 1.76 | 1.26 | 2.1 | 1.31 | 2.31 | 0.458 | 3.74 |
| CGTCTAAGTTCAAGGTAACGTAACAGAAAGCAGC | 2.51 | 3.53 | 4.06 | 4.62 | 2.82 | 3.09 | 2.02 | 3.41 |
| GCTGCTAGGTCGACTGATGGTCAGCTAAAGCTCG | 0.638 | 1.2 | 0.89 | 0.38 | 0.265 | 0.35 | -0.82 | -1 |
| AGTCAAATTTCACTAGGTAACGTAAGATTCAGCT | 0.0165 | -0.19 | 0.218 | 0.395 | -0.206 | 0.638 | 0.471 | 0.31 |
| CTATGTAGGTTAAGGGGGTCATTTAGTTTGAAAG | 3.86 | 5.19 | 3.66 | 2.54 | 5.85 | 3.83 | 2.03 | 5.81 |
| AGTCAAAGTTCACGAGGTAACGTAAGATTCAGCT | 4.91 | 6.34 | 7.02 | 4.45 | 6.24 | 3.61 | 1.34 | 3.84 |
| AGTAAAAGTTCACTAGGTAACGTAAGATTCAGCT | 3.39 | 4.08 | 4.93 | 4.22 | 3.39 | 1.8 | 0.341 | 3.76 |
| CCCGCTAGGTCATGGTCAGCTAATCTACAGTATG | 3.38 | 4 | 4.55 | 1.57 | 3.06 | 3.21 | 1.91 | 0.379 |
| CCTACTGGGCGATTCAGAGGTCATTGATCATATG | 3.62 | 3.12 | 2.1 | 0.873 | 3.28 | 2.83 | 0.887 | 2.83 |
| CGAACTAGGTCAAAGAACAGTGAAAGGCGACGTA | 2.03 | 3.41 | 4.27 | 1.3 | 3 | 2.06 | 0.033 | 0.121 |
| ATATGTAGGTTAGGGTCATTCATAAAGTAGGGAA | 3.59 | 4.05 | 3 | 2.76 | 5.31 | 4.21 | 3.65 | 4.32 |
| CCGAGTAGGTTACGAGGGGGCATTCATTGCGAAT | 2.05 | 3.01 | 2.09 | 1.21 | 2 | 3.7 | 0.405 | 2.02 |
| CGTCCAAGGTAAATGCTAGGTCAGTGAAAGCATT | 2.15 | 1.85 | 1.23 | 0.0865 | 0.316 | 2.53 | 1.11 | -0.194 |
| CCTTACGGGTCGCTGACAGGTTATAGCATTTGGA | 1.02 | 2.45 | 1.01 | 0.55 | 1.78 | 0.913 | -0.259 | 0.138 |
| TCGAGTAGGTTACAGGGGCATTCAGGGATGAAGA | 1.64 | 1.1 | 0.679 | 0.69 | 1.29 | 2.65 | 0.735 | 1.42 |
| GATACAGGGGCAAGGCCAGAGTACGCGTATTGAT | 1.19 | 0.895 | 1.33 | 0.352 | 0.544 | 0.311 | -0.32 | 0.636 |

| Sequence | PBM binding z-score [1] | PBM binding z-score [2] | PBM binding z-score [3] | PBM binding z-score [4] | PBM binding z-score [5] | PBM binding z-score [6] | PBM binding z-score [7] | PBM binding z-score [8] |
| --- | --- | --- | --- | --- | --- | --- | --- | --- |
| CGAACTAGGTCACCAAGACAGTGAAGAGGTTGGA | 3.11 | 4.04 | 4.97 | 1.29 | 3.06 | 2.74 | 1.28 | 0.496 |
| CCGAGTAGGTTACGAGGTGGCATTCAGTGCGAAT | 0.473 | 0.479 | 0.466 | 0.226 | 0.697 | 0.837 | -0.2 | 0.0157 |
| ATATGTAGGTTAAGGTCATTCAGAAAGTAGGGAA | 4.18 | 4.81 | 4.96 | 2.75 | 4.96 | 4.41 | 4.8 | 4.05 |
| TCTAGTAGGTTACGGGGGCATTCAGGGATGAAGA | 2.73 | 3.98 | 3.21 | 2.95 | 3.28 | 4.01 | 2.2 | 3.82 |
| TATACTGGGTCAAAGGCCAGAGTACGAATGTCGA | 2.9 | 3.96 | 3.88 | 0.958 | 3.99 | 2.24 | 0.212 | 1.37 |
| AGTCATAGTTCACTAGGTAACGTAAGATTCAGCT | 2.32 | 2.32 | 2.72 | 1.82 | 1.6 | 1.11 | 0.171 | 0.797 |
| ACTCGGAGGACAAAGGTCAGAACTACGCCAGTGA | 3.96 | 5.75 | 4.61 | 1.08 | 4.75 | 3.28 | 0.786 | 0.984 |
| CGAACTAGTTCAAAGGACAGTGAAAGGCGACGTA | 1.43 | 1.25 | 1.73 | 2.02 | 0.848 | 0.426 | -0.6 | 0.808 |
| ATATGTAGGTTAGGGGCATTCAGAAAGTAGGGAA | 2.01 | 1.14 | 1.14 | 1.45 | 1.21 | 1.73 | 1.35 | 1.82 |
| CCTAGTTGGTCAAGGTCACGCACGCTATAGGTAC | 4.81 | 5.21 | 5.57 | 1.94 | 5.65 | 4.06 | 4.48 | 3.96 |
| CCAAGTAGGTTACGAGGGGGCATTCAGTGCGAAT | 2.46 | 3.53 | 3.14 | 1.89 | 2.52 | 3.6 | 0.736 | 3.82 |
| ACTAGTTGGTCAGCTGGGGTCACACACAATTCGG | 4.07 | 4.45 | 3.92 | 1.28 | 5.58 | 4.71 | 3.54 | 3.33 |
| TCGAGTAGGTTAAGGGGGCATTCAGGGATGAAGA | 2.37 | 3.17 | 2.01 | 1.92 | 2.62 | 3.58 | 1.48 | 3.24 |
| CTATGTAGGTTAAGGGGGTCATTAAGTTTGAAAG | 3.65 | 4.97 | 3.44 | 2.43 | 5.43 | 3.79 | 2.03 | 6.07 |
| ATATGTAGGTTAGGATCATTCAGAAAGTAGGGAA | 0.531 | 0.593 | 0.675 | 0.541 | 1.01 | 0.577 | 0.347 | 0.616 |
| CCCAGTAGGTTACGAGGGGGCATTCAGTGCGAAT | 2.13 | 3.35 | 2.76 | 0.746 | 2.04 | 3.89 | 0.525 | 3.62 |
| ACAGACAGGTGAGTGAAGGTCACTCAGCTGGACG | 3.64 | 3.32 | 3.72 | -0.197 | 2.89 | 3.41 | 0.198 | 0.819 |
| CTATGTAGGATAAGGGGGTCATTCAGTTTGAAAG | 3.71 | 4.18 | 2.98 | 2.23 | 5.45 | 3.75 | 1.96 | 6.25 |

From the supplement of paper PMC6555819
